# Bioassay records deposited in PubChem by National Center for Advancing Translational Sciences (NCATS).
# Most compounds without a hit are left out; they make up all but 0.71% or so of the library.
# BLM helicase inh: blocks DNA unwinding by human BLM helicase. P54132. recombinant BLM DNA unwinding, fluorescence dequenching. Potency, µM (highest dose often 56.1 µM), without a hit: at the highest dose activity change, negative = inhibition, usual class: inhibitors. actives 0.2% (n = 350,000). AID 2528;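 note: plate controls were vehicle for no effect and no enzyme for full effect; nearly all actives have a fitted effect of over 35% in size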
# RECQ1 inh: blocks DNA unwinding by human RECQ1 | P46063 | RECQ1 DNA unwinding, red fluorescence kinetic read | Potency, µM (doses to about 57.3 µM), without a hit: at the top dose activity, negative = inhibition, usual class: inhibitors | actives 0.54% (n = 240,000) | AID 2549;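 note: plate controls were vehicle for no effect and no enzyme for full effect; nearly all actives have a fitted effect of over 30% in size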
#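 RECQ1T1 50 nM; forked duplex (20 bp + 30-nt ss tails) 200 nM, ATP 2 mM final; pH 8.0, 2 mM MgCl2, 2.5 ug/ml poly(dI-dC); 15 min compound preincubation; discontinuous kinetic read over 2 h at RT.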
# GoLoco inh red: RGS12 GoLoco-Gai1 interaction inhibition; P63096; Gai1:RGS12 GoLoco peptide FP, rhodamine, 10 min; Potency, µM (series often up to 61.6 µM), inactives show top-dose activity, negative = inhibition, actives largely listed as inhibitors; actives 0.44% (n = 230,000); active = well fitted inhibition curve with a large enough effect, not every such curve was filed as active; inactive = no such curve, though single readings can be large or run the other way; note: % is set by controls: 0 for no effect and ±100 for the full control effect; nearly all actives have a fitted effect of over 30% in size
# Target sequence (P63096 whole entry, looked up): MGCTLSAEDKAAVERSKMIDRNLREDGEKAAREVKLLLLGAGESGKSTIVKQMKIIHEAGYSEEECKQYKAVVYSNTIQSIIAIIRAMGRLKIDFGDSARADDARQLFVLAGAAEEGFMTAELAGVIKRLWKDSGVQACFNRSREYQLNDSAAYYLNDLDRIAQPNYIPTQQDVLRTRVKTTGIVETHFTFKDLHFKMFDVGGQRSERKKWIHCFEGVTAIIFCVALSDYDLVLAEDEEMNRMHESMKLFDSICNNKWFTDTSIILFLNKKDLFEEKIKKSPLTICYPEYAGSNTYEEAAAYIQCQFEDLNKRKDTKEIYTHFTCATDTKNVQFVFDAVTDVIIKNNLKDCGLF
# TRb SRC2 PPI: inhibitors of human thyroid hormone receptor beta-SRC2 interaction; P10828; TRbeta-SRC2 peptide binding, fluorescence polarization; receptor liganded with 1 µM T3; Potency, µM (highest dose often 106 µM), without a hit: at the top dose activity change, negative = inhibition, hits mostly inhibitors; actives 0.065% (n = 280,000); AID 1469;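 note: plate controls were bound peptide for no effect and peptide without receptor for full effect; nearly all actives have a fitted effect of over 50% in size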
#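 Each compound concentration gave % activity, normalized to unbound and bound Texas Red SRC2 controls, from polarization read after 5 hr ambient incubation with T3-loaded human TRb LBD.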
# TR SRC2 fluor cs: alters Texas Red total fluorescence, flagging assay interference; Potency, µM (series often up to 106 µM), for the others: at the highest dose fluorescence change, negative = quenching; actives 0.29% (n = 280,000); TRb/SRC2 Texas Red total fluorescence interference; active = well fitted curve in either direction with a large enough effect; inconclusive = small, poorly fitted or top-dose-only effect; note: % is set by controls: 0 for no effect and ±100 for the full control effect
#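 Human TRb ligand-binding domain at 0.6 uM with 20 nM Texas Red SRC2 peptide in Tris buffer containing 1 uM T3 and 5% DMSO, incubated with compound 5 h at ambient temperature. Total fluorescence (555/632 nm) calculated as parallel + 2 × perpendicular.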
# ERG Ets-DNA blk: inhibitors of human ERG Ets domain-DNA interaction | fluorescence polarization, His-ERG Ets domain / labelled DNA | Potency, µM (titrated, usually from 76.9 µM), for inactives: at the highest dose FP activity, negative = inhibition, most hits filed as inhibitors | actives 0.028% (n = 370,000); active = well fitted inhibition curve with a large enough effect in the polarisation, with a control signal flat; inconclusive = small, poorly fitted or top-dose-only effect, or effect the other way, or a change in a side signal; inactive = no such curve, though single readings can be large or run the other way; the % refers to the polarisation;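 note: polarization taken with two DNA probes labelled with fluorescein and Texas red; % of control where 0% means no effect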
#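 His-tagged ERG Ets domain (1 uM in the protein solution; 300mM KCl, 50mM Tris-HCl, 1mM EDTA, 1mM DTT, pH 7.5) received compound, then a probe mix of 5 nM fluorescein-DNA and 100nM Texas-615-DNA. Fluorescence polarization was read for both dyes.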
# * marks the source's active call; other numbers are inactive results; i = inactive; ? = inconclusive; · = not tested or not shown; [ ] = another dose, or the depositor's remark. Unless noted, calls come from the whole dose curve; as a rule, active = well fitted curve in the direction sought with a large enough effect; inconclusive = small, poorly fitted or top-dose-only effect, or another doubt; inactive = no such curve, though single readings can be large; an effect the other way counts as inactive or inconclusive. Potency is the fitted concentration of half-maximal effect.
SMILES,BLM helicase inh,RECQ1 inh,GoLoco inh red,TRb SRC2 PPI,TR SRC2 fluor cs,ERG Ets-DNA blk
COc1ccccc1-c1nc2s/c(=C\c3cccs3)c(=O)n2n1,-8.3%,-5.9%,15.8%,14.1%,-11.4%,-0.1%
COc1ccc(OC)c(Nc2nc(=O)c3cccnc3s2)c1,-6.1%,-10.5%,25.1µM*,3.7%,-0.6%,7.7%
CC1(C)C(=O)N(Br)C(=O)N1Cl,·,·,·,1.3%[201 µM],-2.1%[201 µM],·
CCc1cc(C(C)=O)c(O)cc1OCCCCCC(C)(C)c1nn[nH]n1,-17.1%,-6.6%,70.2%,?,?,·
O=C(O)CSc1nnc(Cc2ccccc2)n1-c1ccccc1,-0.9%,-2.1%,14.4%,-9.4%,-0.1%,1.2%
NCCCC[C@H](NC(=O)[C@@H]1CCCN1C(=O)[C@H](CO)NC(=O)[C@H](CC(=O)O)NC(=O)CNC(=O)[C@H](CCCN=C(N)N)NC(=O)CN)C(=O)O,0.8%,-10.9%,·,0.9%,-5.1%,·
CC(=O)/C(C[N+]1(C)CCCCC1)=N\O,1.2%,-6.1%,3.16µM*,-7.0%,0.1%,2.6%
Cc1ccc(/C=C/C2=Cc3c(sc(NC(=O)CSc4n[nH]c(N)n4)c3C#N)C(C)(C)C2)o1,?,20µM*,101.6%,14.3%,-8.7%,·
CCc1ccc(C(=O)c2cnc3ccc(F)cc3c2S(=O)(=O)c2ccccc2)cc1,-4.5%,·,·,-9.7%,25.1µM*[quencher],-3.2%
CCOC(=O)c1c(NC(=O)/C=C/c2ccc(OC)c(OC)c2)sc(C(C)=O)c1C,-2.3%,·,·,-19.4%[53 µM],562µM*[quencher],3.1%
O=c1cc2c(=O)oc3cc(O)c(O)oc3c2c(O)c1O,-5.5%,4.47µM*,-8.7%,6.3%,-4.8%,-18.8%
CCc1ccc(NC(=O)C(=O)NCC(c2cccnc2)N2CCN(c3ccc(F)cc3)CC2)cc1 (configuration not stated),-3.1%,·,·,-17.5%,100µM*[quencher],1.7%
O=c1[nH]n2c(=O)c3c([nH]c2c1N=Nc1cccc(Cl)c1)CCC3,15.8µM*,4.8%,-16.1%,12.2%,0.3%,5.2%
CN(C)c1nc(-c2ccoc2)nc2ccccc12,6.5%,-9.9%,-0.1%,7.8%,0.6%,·
COc1ccc(C(=O)N(Cc2ccc(C(C)C)cc2)C2CCS(=O)(=O)C2)cc1 (configuration not stated),-7.1%,·,·,-7.1%,?,17.0%
O=C(NCc1ccccc1)C1CCN(C(=O)c2cnn(-c3ccccc3)c2-n2cccc2)CC1,-5.9%,·,·,-8.7%,31.6µM*[quencher],-7.0%
CC(C)c1onc(C(=O)Nc2sc3c(c2C#N)CCC3)c1[N+](=O)[O-],-14.9%,39.8µM*,1.9%,-12.4%,-2.1%,-8.1%
CN(C)c1ccc(/C=C/c2ccc3ccccc3[n+]2C)cc1,?,?,260.6%,?,22.8%,?
COc1cc(/C=C2\SC(=O)N(CC(=O)Nc3ccc(C)cc3)C2=O)cc(Cl)c1OCC(=O)O,10µM*,·,·,·,·,3.6%
CCCOc1ccccc1C1C(C(=O)Nc2ccccc2)=C(C)Nc2nnnn21 (configuration not stated),-1.8%,·,·,-11.3%,0.1µM*[quencher],-6.9%
CCC(=O)Nc1cc(-c2nc3ccccc3s2)c(Cl)cc1Cl,-5.0%,·,·,-11.0%,35.5µM*[quencher],-6.5%
CCc1nn2c(-c3ccccc3OC)ccnc2c1-c1ccccc1,-7.5%,·,·,6.3%,-0.6%,-2.6%
CCN1/C(=C/c2sc(-c3ccccc3C)c[n+]2C)Sc2ccccc21,55.6%,2.8%,10µM*,-1.2%,-0.9%,4.8%
O=C(CSc1ccc(-c2cccs2)nn1)Nc1cccc(F)c1,-5.0%,·,·,-9.0%,-2.4%,3.3%
COc1ccc(-n2nnnc2SCC(N)=O)cc1,-1.1%,-2.6%,-1.2%,-2.9%,1.3%,-13.4%
CC1=NN(c2ccc(Cl)cc2)C(=O)C1,-1.6%,i,-2.8%,-24.2%,-5.8%,2.3%
CC(C=CC1=C(C)CCCC1(C)C)=CC=CC(C)=CC(=O)Nc1ccc(O)cc1,·,·,·,-3.5%[201 µM],-2.1%[201 µM],·
